CYP2C9 activ: human CYP2C9 activators, primary screen, biochemical, luminescence. hit rate 1.4% among 96,000. Cytochrome P450 2C9 (Homo sapiens), P11712. recombinant CYP2C9, luciferin-H conversion; hits give high values; factor 1 = untreated enzyme, 0 = blocked. activation factor at 5 µM;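 active = activation factor of 2 or more for CYP2C9 at a 5 µM dose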
CYP2C19 activ: human CYP2C19 activators, primary screen, biochemical, luminescence; Cytochrome P450 2C19 (Homo sapiens), P33261; recombinant CYP2C19, luciferin-H EGE luminescence; hits give high values; 0 = fully inhibited enzyme, 1 = untreated enzyme; activation factor at 5 µM; 96,000 tested, under 10 active; AID 1025, 2008;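 active = activation factor of at least 2 at 5 µM in the primary screen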
PTK2B oligo ant: antagonists of Pyk2 self-association, primary screen, Q293 cells, FERM NanoBiT luminescence, HTS. hits give low values. Protein-tyrosine kinase 2-beta (Homo sapiens), Q14289. AID 1347419, 2020. z-score (the deposit names both 25 µM and 10 µM). hit rate 0.83% among 99,000;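 active = Z-score of -3 or lower, scaled per plate to the spread of control and sample wells; inactive = z-score above -3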;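 also: negative z-score means lost luminescence so less FERM oligomerization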
Target sequence (Q14289 whole entry, looked up): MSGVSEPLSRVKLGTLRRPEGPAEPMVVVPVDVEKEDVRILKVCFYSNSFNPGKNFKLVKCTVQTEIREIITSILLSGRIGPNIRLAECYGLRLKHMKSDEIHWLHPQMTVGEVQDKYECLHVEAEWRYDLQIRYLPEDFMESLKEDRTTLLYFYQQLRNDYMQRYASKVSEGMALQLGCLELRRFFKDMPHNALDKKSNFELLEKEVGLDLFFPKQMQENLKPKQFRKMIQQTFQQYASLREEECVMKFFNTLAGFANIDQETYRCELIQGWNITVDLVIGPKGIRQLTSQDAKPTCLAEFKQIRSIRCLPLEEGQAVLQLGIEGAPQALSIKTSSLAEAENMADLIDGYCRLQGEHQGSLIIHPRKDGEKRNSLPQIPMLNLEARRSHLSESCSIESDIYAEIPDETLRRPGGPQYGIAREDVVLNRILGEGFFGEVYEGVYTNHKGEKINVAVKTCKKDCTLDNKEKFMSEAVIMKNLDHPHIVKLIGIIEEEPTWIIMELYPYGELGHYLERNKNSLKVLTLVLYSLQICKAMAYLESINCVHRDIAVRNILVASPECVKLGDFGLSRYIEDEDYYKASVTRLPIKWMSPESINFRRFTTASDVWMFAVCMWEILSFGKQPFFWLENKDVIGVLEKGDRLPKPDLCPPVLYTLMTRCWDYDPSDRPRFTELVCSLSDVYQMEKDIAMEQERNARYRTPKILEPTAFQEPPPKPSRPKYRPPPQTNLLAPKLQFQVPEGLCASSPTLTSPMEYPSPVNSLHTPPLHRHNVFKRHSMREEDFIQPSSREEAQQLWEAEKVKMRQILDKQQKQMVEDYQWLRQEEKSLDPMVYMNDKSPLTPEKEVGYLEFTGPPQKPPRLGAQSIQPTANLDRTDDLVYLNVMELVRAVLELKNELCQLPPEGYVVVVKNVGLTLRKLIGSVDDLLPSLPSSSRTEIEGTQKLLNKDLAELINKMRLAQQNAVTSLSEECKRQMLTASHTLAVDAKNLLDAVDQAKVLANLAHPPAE
CYP2C19 inhib: blockers of cytochrome P450 2C19 activity – biochemical, luminescence, ADME assay, primary screen; CYP2C19 Supersomes, luciferin-H EGE luminescence, 30 min; hit rate 21% among 96,000; inhibition, % at 5 µM; P33261;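 active = CYP2C19 inhibition above a set limit at 5 µM in the primary screen, cut at about 50% in these data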
Cav3 T inh: Cav3.2 calcium influx blockers – cell-based, Fluo-4 calcium fluorescence, FDSS, MLSMR library, primary screen. Voltage-dependent T-type calcium channel subunit alpha-1H (Homo sapiens), O95180. Cav3.2-expressing cells; hits give low values. B-score at 10 µM. hit rate 4% among 100,000;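 active = single-dose well whose peak fluorescence ratio is a statistical outlier from its plate by either plate-standardised score or position-corrected B-score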
CYP2C9 inh: blockers of cytochrome P450 2C9 activity – biochemical, luminescence, ADME assay, primary screen. AID 777, 2007. hit rate 20% among 96,000. inhibition, % at 5 µM. CYP2C9 Supersomes, luciferin-H conversion. P11712;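 active = blocking of liver enzyme CYP2C9 beyond about 50% at 5 µM, limit read from the data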
Large screens that a line does not name were inactive. Rows were chosen to be rich in hits. Some 27% of all compounds tested hit in one or more screens of this group.

Cc1nc(N2CCC(C)CC2)c2nnn(Cc3ccccc3)c2n1	none (no result: CYP2C9 activ, CYP2C19 activ, CYP2C19 inhib, CYP2C9 inh)
Cc1nc(CS(=O)(=O)c2ccc(Cl)cc2)cc(Sc2ccccc2Cl)n1	CYP2C19 inhib 52, Cav3 T inh -4.5, CYP2C9 inh 67
CCOC(=O)CSC1=C(C#N)C(c2ccc(OC)cc2)C2=C(CC(C)(C)CC2=O)N1 (configuration not stated)	CYP2C19 inhib 71.6, CYP2C9 inh 62.7
CCOC(=O)N1CCN(c2c(NCc3ccccc3OC)c(=O)c2=O)CC1	none (no result: PTK2B oligo ant)
O=C(COC(=O)c1cccs1)NCc1ccc2c(c1)OCO2	CYP2C19 inhib 78, CYP2C9 inh 69
Cc1c(CNC(=O)c2cnn3c2NC(c2ccc(Br)cc2)CC3C(F)(F)F)cnn1C (configuration not stated)	CYP2C9 inh 66.8
CCCCNC(=O)C1CCN(c2nc(OC)nc(OC)n2)CC1	none (no result: CYP2C9 activ, CYP2C19 activ, CYP2C19 inhib, CYP2C9 inh)
O=C(c1ccc2c(c1)OCCO2)N1CCCCC1	none
O=C(CSc1nc2ccccc2s1)NC(=O)NCc1ccco1	none (no result: CYP2C9 activ, CYP2C19 activ, CYP2C19 inhib, Cav3 T inh, CYP2C9 inh)
Cc1cc(=O)[nH]c(SCC(=O)c2ccc(C(C)C)cc2)n1	none
COc1cc2cc(C(=O)O)[nH]c2c(OC)c1OC	none (no result: Cav3 T inh)
CC(C)(C)OC(=O)N[C@@H](Cc1ccccc1)c1nnc(S(=O)(=O)Cc2ccccc2)o1	none (no result: PTK2B oligo ant)
c1ccc2c(c1)CCN(CCCNc1nc3ccccc3n3cnnc13)C2	none (no result: PTK2B oligo ant, Cav3 T inh)
Cc1nn(CC#N)c(=O)n1-c1ccccc1	none
CCCC(=O)Nc1cc(Cl)ccc1N1CCN(C(=O)CC)CC1	CYP2C19 inhib 86, CYP2C9 inh 85
O=S(=O)(Nc1ccc(N2CCOCC2)cc1)c1ccc(Cl)s1	CYP2C19 inhib 100.3, CYP2C9 inh 100.3
CC(C)Nc1ccc(C(CC(N)=O)NC(=O)Cc2ccc(Cl)cc2)cc1[N+](=O)[O-] (configuration not stated)	none (no result: CYP2C9 activ, CYP2C19 activ, PTK2B oligo ant, CYP2C19 inhib, CYP2C9 inh)
Cn1c(-n2c(CCCN3C(=O)c4ccccc4C3=O)nc3ccccc3c2=O)nc2ccccc21	CYP2C9 inh 63.7
CCOc1cc2c(C#N)c(N3CCNCC3)nc(N)c2c(N)n1	none
CCOC(=O)c1sc(C)c2c1NC(c1ccc(Cl)cc1)NC2=O (configuration not stated)	CYP2C9 inh 53
O=C(CSc1ccc(Cl)cc1)Nc1ccccc1N1CCN(C(=O)c2ccccc2)CC1	none
COc1ccc(-c2nc(C)sc2CC(=O)O)cc1	none (no result: CYP2C9 activ, CYP2C19 activ, CYP2C19 inhib, CYP2C9 inh)
CCOC(=O)CNc1c(N2CCN(c3ccccn3)CC2)c(=O)c1=O	none (no result: PTK2B oligo ant)
Cc1nc2ccccc2c2c1C(=O)N(C1CCCCCCC1)C2=O	none
O=C(C1CCN(S(=O)(=O)c2cccc3cccnc23)CC1)N1CCN(C2CCCCC2)CC1	none (no result: PTK2B oligo ant)
Cc1nc2c(c(=O)n1Cc1ccccc1Cl)c1nc3ccccc3nc1n2Cc1ccco1	CYP2C9 inh 52 (no result: PTK2B oligo ant, Cav3 T inh)
Cc1sc2nc(C3CC3)nc(SCC(=O)N3CC(=O)Nc4ccccc43)c2c1C	CYP2C9 inh 65.6
COc1cccc(-n2nnnc2SCC(=O)Nc2cccc(C)n2)c1	none
O=C(Nc1ccccc1Sc1ccccc1)c1ccccc1	CYP2C19 inhib 86, CYP2C9 inh 77
CCOC(=O)CSc1nc2cc(C(=O)NCc3ccco3)ccc2c(=O)n1C1CCCCC1	CYP2C9 inh 51
Cn1ncc(Br)c1C(=O)OCC(=O)Nc1nc(-c2ccccc2)cs1	none (no result: CYP2C9 activ, CYP2C19 activ, CYP2C19 inhib, CYP2C9 inh)
CS(=O)(=O)N(Cc1ccc(C(=O)NCCSCc2ccco2)cc1)c1ccccc1	CYP2C19 inhib 55.2, CYP2C9 inh 84.9
COc1ccc(C2C(C#N)=C(SC)NC3=C2C(=O)CC(C)(C)C3)cc1 (configuration not stated)	CYP2C9 inh 73.3 (no result: Cav3 T inh)
O=C(CSc1ncc(-c2ccccc2)n1-c1ccccc1)NCc1ccco1	CYP2C19 inhib 50, CYP2C9 inh 74
CC1CCCN(Cc2c(O)ccc3c(=O)c(-c4nc5ccccc5s4)c(N)oc23)C1 (configuration not stated)	none
COC(=O)c1c[nH]n2c(=O)c(Cc3ccc(F)cc3Cl)c(C)nc12	CYP2C9 inh 71
COc1cccc(NC(=O)Cn2nnc(-c3ccccc3N)n2)c1	CYP2C19 inhib 51.9
CC(C)(C)S(=O)(=O)c1c(C(=O)O)cccc1C(=O)O	none
O=C(CS(=O)c1cccc(C(F)(F)F)c1)Nc1ccccc1Cl (configuration not stated)	CYP2C9 activ 3.3, CYP2C19 inhib 54.9

Screening data: PubChem, several laboratories
